# Measurements reported in the supplement of paper PMC10849652.
# Of roughly 7,900 targets only a part is listed; those with a hit were picked by preference. About 0.6% of all pairs of compound and target were hits. Unmarked numbers belong to inactive results.
# Tests used:
# Test in all cases: log2 fold change, soluble protein after heating vs DMSO (PISA); higher = thermal stabilisation; K562 cells, 10 uM, 30 min; active = over 0.2 and 3.5 SD of the protein, either way, in both replicates (recomputed)
# erlotinib = compound: C#Cc1cccc(Nc2ncnc3cc(OCCOC)c(OCCOC)cc23)c1 [erlotinib]
# Procedure, shortened: (§1)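 Values are thermal stability changes relative to control samples and are taken from duplicates. They are stated as log2 fold changes. Before quantification by TMTpro 16plex LC-MS/MS with equalised channel sums, K562 cells at 2×10^6 cells/mL were treated with 10 μM compound for 30 min, heated in aliquots for 3 min across 48°C-58°C, pooled, extracted in PBS with 0.5% NP-40 at 4°C, and centrifuged at 21,000xg for 90 min to give the soluble supernatant.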
# [1] = compound: C/C(=N\NC(=O)C1=CC(=CC=C1)S(=O)(=O)N2CCOCC2)/C3=C(C=CC(=C3)Cl)O
# Procedure, shortened: as §1
# [2] = compound: C1=CC(=C(C=C1Cl)C2=NC3=NC=CN=C3C(=N2)NC4=CC=NC=C4)F
# Procedure, shortened: as §1
# [3] = compound: C1=CC(=CC=C1C2=NC3=C(N2)C=C(C=C3)C(=O)N)OC4=CC=C(C=C4)Cl
# Procedure, shortened: as §1
# [4] = compound: C1=CC2=C(C=CC(=C2)/C=C\3/C(=O)NC(=NCC4=CC=CS4)S3)N=C1
# Procedure, shortened: as §1
# [5] = compound: C1=CC2=NC=CN=C2C=C1/C=C/3\C(=O)NC(=O)S3
# Procedure, shortened: as §1
# [6] = compound: C1=CC=C(C=C1)C2=NC(=C(N2)C3=CC=NC=C3)C4=CC(=C(C=C4)Cl)O
# Procedure, shortened: as §1
# [7] = compound: C1=CC=C2C(=C1)C3=NNC4=CC=CC(=C43)C2=O
# Procedure, shortened: as §1
# [8] = compound: C1CCN(C1)C(=O)NC2=CC=CC(=C2)NC3=NC=C(C(=N3)NCCC4=CN=CN4)Br
# Procedure, shortened: as §1
# [9] = compound: C1CN(CCC1(CC2=CC=C(C=C2)Cl)N)C3=NC=NC4=C3C=CN4
# Procedure, shortened: as §1
# Chain of UniProt Q9C073 (Q9C073 whole entry, looked up): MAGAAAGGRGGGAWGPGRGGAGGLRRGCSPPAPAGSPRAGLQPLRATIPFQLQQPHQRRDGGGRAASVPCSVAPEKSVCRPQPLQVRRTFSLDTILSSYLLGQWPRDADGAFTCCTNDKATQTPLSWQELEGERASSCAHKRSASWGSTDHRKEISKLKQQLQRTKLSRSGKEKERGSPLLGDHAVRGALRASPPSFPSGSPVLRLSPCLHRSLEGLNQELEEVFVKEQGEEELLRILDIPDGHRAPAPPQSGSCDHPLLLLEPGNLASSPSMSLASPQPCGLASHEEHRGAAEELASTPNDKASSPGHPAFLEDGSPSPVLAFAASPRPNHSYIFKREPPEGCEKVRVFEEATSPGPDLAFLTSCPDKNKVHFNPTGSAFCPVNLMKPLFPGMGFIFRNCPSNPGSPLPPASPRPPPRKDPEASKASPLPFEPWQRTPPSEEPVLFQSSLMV
# Chain of UniProt O75911 (O75911 whole entry, looked up): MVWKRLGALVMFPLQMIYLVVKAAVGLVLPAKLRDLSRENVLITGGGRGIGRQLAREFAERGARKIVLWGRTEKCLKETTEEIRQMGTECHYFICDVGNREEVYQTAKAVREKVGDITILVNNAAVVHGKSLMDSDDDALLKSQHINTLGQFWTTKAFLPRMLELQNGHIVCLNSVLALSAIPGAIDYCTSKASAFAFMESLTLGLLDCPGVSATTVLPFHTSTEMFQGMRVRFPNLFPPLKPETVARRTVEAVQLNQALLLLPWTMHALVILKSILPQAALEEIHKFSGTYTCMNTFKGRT
# Chain of UniProt O76075 (O76075 whole entry, looked up): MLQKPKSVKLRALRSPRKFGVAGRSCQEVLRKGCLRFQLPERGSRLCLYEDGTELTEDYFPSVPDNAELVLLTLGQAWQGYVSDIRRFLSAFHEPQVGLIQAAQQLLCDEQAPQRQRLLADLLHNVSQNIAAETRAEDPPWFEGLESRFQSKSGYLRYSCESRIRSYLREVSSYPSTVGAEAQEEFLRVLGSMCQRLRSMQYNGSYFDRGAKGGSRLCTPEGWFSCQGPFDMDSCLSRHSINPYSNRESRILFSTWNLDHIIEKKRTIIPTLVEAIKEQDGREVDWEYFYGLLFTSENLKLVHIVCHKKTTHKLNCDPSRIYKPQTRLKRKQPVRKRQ
# Chain of UniProt Q9NXF7 (Q9NXF7 whole entry, looked up): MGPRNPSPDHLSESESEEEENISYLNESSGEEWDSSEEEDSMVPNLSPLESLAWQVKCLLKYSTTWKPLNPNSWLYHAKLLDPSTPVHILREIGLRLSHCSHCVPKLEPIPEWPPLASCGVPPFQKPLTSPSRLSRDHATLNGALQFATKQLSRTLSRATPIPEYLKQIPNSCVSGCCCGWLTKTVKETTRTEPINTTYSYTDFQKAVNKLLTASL
# Chain of UniProt Q9NSI2 (Q9NSI2 whole entry, looked up): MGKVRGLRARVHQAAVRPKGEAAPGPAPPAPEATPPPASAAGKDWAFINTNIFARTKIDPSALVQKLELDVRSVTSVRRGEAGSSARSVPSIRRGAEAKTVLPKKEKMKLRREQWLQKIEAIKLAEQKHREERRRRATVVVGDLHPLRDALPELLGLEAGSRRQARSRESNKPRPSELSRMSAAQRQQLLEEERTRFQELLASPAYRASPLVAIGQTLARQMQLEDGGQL
# Chain of UniProt P06730 (P06730 whole entry, looked up): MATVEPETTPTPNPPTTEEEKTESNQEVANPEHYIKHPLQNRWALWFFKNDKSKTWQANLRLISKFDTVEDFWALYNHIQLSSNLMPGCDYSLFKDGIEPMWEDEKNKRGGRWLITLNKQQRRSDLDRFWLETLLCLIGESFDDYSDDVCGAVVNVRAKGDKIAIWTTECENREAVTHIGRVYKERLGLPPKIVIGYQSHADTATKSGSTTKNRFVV
# Chain of UniProt Q9NX74 (Q9NX74 whole entry, looked up): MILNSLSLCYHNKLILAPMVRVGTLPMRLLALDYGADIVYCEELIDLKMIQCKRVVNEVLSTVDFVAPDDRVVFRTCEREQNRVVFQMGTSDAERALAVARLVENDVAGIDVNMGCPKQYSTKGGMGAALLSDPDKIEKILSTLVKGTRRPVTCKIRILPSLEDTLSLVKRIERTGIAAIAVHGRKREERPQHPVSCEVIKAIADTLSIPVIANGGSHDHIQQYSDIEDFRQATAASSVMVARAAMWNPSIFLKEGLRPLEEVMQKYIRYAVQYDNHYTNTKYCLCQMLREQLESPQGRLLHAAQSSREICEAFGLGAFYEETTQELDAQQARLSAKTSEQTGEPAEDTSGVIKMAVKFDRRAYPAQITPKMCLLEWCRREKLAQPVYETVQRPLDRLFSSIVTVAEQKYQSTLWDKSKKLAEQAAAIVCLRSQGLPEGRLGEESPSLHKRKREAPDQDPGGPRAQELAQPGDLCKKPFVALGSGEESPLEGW
# Chain of UniProt Q86UK5 (Q86UK5 whole entry, looked up): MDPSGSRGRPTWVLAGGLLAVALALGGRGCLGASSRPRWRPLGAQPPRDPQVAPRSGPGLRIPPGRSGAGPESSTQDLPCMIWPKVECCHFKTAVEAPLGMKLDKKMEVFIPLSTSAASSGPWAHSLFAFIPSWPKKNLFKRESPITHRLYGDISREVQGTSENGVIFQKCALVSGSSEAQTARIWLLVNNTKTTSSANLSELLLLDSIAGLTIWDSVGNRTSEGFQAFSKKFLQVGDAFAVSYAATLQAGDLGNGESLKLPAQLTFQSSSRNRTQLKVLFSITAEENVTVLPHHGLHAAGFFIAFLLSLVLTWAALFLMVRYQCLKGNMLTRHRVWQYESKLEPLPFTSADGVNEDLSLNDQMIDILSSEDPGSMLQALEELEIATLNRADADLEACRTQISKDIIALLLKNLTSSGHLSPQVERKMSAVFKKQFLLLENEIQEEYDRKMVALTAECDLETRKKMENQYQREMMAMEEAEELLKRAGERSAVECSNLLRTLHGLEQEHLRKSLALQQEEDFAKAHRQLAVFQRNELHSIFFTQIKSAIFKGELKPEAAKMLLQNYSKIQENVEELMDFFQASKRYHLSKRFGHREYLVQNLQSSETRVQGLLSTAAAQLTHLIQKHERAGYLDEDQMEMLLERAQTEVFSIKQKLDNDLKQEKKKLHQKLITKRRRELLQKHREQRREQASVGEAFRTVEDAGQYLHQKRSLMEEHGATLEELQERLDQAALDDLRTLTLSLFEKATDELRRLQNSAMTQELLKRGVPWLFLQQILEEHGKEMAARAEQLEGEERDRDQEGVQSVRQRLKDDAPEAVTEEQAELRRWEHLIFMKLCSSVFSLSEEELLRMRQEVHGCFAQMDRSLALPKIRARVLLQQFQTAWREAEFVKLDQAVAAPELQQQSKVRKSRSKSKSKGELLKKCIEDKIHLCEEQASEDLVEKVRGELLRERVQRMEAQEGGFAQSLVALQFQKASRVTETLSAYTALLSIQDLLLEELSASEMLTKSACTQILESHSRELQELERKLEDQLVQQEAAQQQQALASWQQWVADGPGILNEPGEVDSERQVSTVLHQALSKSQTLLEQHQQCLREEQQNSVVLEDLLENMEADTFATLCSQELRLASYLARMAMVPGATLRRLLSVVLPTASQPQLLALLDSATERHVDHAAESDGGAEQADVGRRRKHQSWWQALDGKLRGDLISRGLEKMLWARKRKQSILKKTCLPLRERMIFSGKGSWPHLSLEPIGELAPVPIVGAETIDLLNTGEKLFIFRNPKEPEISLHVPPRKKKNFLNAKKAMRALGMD
# Chain of UniProt Q9H467 (Q9H467 whole entry, looked up): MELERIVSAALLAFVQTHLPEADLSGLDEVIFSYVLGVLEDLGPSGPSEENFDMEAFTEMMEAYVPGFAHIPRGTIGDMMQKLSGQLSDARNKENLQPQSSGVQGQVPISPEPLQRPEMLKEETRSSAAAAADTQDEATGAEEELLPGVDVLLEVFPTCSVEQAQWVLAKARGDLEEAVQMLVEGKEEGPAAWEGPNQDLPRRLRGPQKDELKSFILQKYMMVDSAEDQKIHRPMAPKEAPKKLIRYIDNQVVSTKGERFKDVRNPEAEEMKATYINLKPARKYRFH
# Chain of UniProt Q9H2U1 (Q9H2U1 whole entry, looked up): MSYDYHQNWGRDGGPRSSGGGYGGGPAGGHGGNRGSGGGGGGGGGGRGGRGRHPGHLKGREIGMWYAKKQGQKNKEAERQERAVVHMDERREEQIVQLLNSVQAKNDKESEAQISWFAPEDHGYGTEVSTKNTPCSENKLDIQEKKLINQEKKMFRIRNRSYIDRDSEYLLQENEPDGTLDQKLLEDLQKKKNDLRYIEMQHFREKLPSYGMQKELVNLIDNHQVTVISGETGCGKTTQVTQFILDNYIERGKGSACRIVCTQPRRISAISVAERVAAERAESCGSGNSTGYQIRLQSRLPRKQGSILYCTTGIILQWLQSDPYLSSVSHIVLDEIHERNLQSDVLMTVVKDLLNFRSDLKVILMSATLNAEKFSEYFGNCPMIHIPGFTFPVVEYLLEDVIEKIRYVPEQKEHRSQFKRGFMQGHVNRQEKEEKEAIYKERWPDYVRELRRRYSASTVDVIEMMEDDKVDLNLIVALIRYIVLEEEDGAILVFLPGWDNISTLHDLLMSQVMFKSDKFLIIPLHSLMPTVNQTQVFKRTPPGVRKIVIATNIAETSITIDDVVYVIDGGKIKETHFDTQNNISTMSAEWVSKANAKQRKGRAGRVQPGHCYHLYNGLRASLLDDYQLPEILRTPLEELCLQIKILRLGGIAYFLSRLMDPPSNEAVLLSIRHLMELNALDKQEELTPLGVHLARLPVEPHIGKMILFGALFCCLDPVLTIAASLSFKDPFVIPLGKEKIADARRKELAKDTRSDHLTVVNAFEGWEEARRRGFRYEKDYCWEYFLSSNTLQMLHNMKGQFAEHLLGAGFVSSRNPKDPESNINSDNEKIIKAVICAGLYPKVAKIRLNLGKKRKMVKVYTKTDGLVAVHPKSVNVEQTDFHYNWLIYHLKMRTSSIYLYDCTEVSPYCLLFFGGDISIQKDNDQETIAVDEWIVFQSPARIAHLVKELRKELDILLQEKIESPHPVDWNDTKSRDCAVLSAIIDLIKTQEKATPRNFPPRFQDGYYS
# Chain of UniProt Q96DA6 (Q96DA6 whole entry, looked up): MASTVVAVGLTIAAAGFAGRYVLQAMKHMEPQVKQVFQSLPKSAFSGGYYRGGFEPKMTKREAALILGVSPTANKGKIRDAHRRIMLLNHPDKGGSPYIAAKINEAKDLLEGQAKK
Target,log2 fold change (erlotinib),log2 fold change [1],log2 fold change [2],log2 fold change [3],log2 fold change [4],log2 fold change [5],log2 fold change [6],log2 fold change [7],log2 fold change [8],log2 fold change [9]
CUEDC2 (UniProt Q9H467),0.016,-0.023,0.047,0.023,-0.021,0.117,-0.074,0.008,-0.071,-0.006
FADS3 (UniProt Q9Y5Q0),0.03,-0.005,0.104,0.017,0.064,0.058,0.04,0.001,-0.055,0.05
DUS2 (UniProt Q9NX74),-0.002,-0.022,0.043,0.088,0.166,-0.011,-0.009,-0.123,-0.028,0.021
EIF4E isoform 2 (UniProt P06730),0.084,-0.035,0.056,-0.073,0.01,0.168,0.074,0.152,0.181,0.146
EXOC7 (UniProt Q9UPT5),0.032,0.074,0.001,-0.042,0.048,0.016,0.011,-0.016,-0.023,-0.014
ERLIN1 (UniProt O75477),-0.081,0.013,-0.097,-0.001,-0.015,-0.011,-0.006,-0.047,0.008,-0.124
EEF1B2 (UniProt P24534),-0.006,0.033,-0.028,-0.058,0.008,-0.036,0.027,0.02,0.064,-0.058
ETNK1 (UniProt Q9HBU6),0.004,0.128,0.244,-0.001,-0.126,0.035,0.037,0.028,-0.033,-0.119
DCAF16 (UniProt Q9NXF7),0.051,0.042,0.036,0,-0.034,-0.002,-0.001,0.048,0.039,-0.127
EXOSC10 (UniProt Q01780),1.07,-0.86 (active),0.136,0.008,0.078,-0.101,-0.444,-0.055,0.052,0.067
DSN1 (UniProt Q9H410),0.07,0.042,-0.002,0.024,-0.019,-0.009,-0.018,0.006,0.004,-0.091
EXTL2 (UniProt Q9UBQ6),0.051,0.018,-0.129,0.04,0.016,0.037,-0.031,0.062,-0.092,-0.119
DNAJC19 (UniProt Q96DA6),-0.009,0.014,0.055,0.001,-0.005,0.04,0.052,-0.022,-0.012,0.016
EFCAB14 (UniProt O75071),0.051,-0.053,0.013,0.024,-0.049,0.033,0.159,-0.119,0.044,-0.032
CUX1 isoform 3 (UniProt P39880),0.013,0,0.034,-0.015,-0.008,0.11,-0.074,0.01,-0.003,0.092
DNAH11 (UniProt Q96DT5),-0.252,-0.237,0.001,0.085,0.012,-0.023,-0.28,-0.001,0.125,0.119
CTSA (UniProt P10619),-0.058,-0.065,0.001,-0.004,-0.053,0.018,0.04,0.003,0.021,0.051
CTSZ (UniProt Q9UBR2),0.053,-0.025,0.027,-0.047,-0.013,0.023,-0.017,0.073,0.057,0.09
F5 (UniProt P12259),-0.122,0,-0.002,0.061,-0.096,-0.054,-0.018,-0.064,0,0.052
ELOC (UniProt Q15369),-0.055,0.124,0.066,0.017,0.117,0.048,0.075,0.009,-0.016,-0.024
DHX36 (UniProt Q9H2U1),-0.089,0.013,-0.08,0.031,-0.072,0.011,0.044,-0.023,0.047,-0.066
DHX16 (UniProt O60231),0.01,0.05,0.224,0.027,0.007,-0.01,0.014,0.013,-0.044,0.024
DHRS3 (UniProt O75911),0.116,0.041,0.11,0.018,0.155,-0.037,0.024,0.074,0.005,0.191
FAM207A (UniProt Q9NSI2),-0.082,-0.092,-0.039,-0.032,-0.204,-0.018,-0.027,0.006,-0.159,-0.054
DYNC1I2 isoform 2 (UniProt Q13409),0.018,0.155,0.057,-0.056,-0.202,-0.013,0.17,0.057,-0.062,0.029
EIF3J (UniProt O75822),0.056,-0.004,0.068,-0.033,0.012,0.048,0.101,0.021,0.009,-0.01
FAM117A (UniProt Q9C073),0.127,0.054,-0.056,0.053,-0.279 (active),-0.101,-0.041,-0.129,-0.143,-0.121
DBT (UniProt P11182),-0.041,-0.019,-0.021,0.049,-0.03,0.038,0.099,-0.01,-0.006,-0.065
DFFB (UniProt O76075),-0.015,0.103,0.022,0.035,0.101,0.016,0.037,-0.005,-0.305 (active),-0.039
EVC2 (UniProt Q86UK5),-0.01,-0.044,-0.013,-0.035,-0.069,-0.019,-0.002,0.061,-0.042,-0.117
